Laboratory results as given in PubChem BioAssay (Tox21).
Results filed as inconclusive are left out. Activity calls are given as the source filed them. Unless noted, calls follow the shape of the dose curve; as a rule, active = well fitted curve in the direction sought with a large enough effect in the repeat runs; inconclusive = weak or mixed curves; inactive = no such curve, though single readings can be large; an effect the other way counts as inactive or inconclusive.

How the values were obtained:
[1] = qHTS assay to identify aromatase inhibitors - cell viability counter screen (AID 743084); settings: MCF-7 aro ERE viability, CellTiter-Fluor, 24 h; series mostly up to 70.3 µM;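 also: cells stimulated with testosterone during compound exposure; nearly all actives have a fitted effect of over 55% in size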; also: potency is read from the fitted curve at half-maximal effect
[2] = qHTS assay to identify small molecule that activate the aryl hydrocarbon receptor (AhR) signaling pathway - cell viability counter screen (AID 743086); settings: HepG2-AhR-luc viability, CellTiter-Fluor, 24 h; series mostly up to 70.3 µM; also: nearly all actives have a fitted effect of over 45% in size; also: potency is read from the fitted curve at half-maximal effect
Method in brief: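 HepG2-AhR-luc (HG2L7.5c1) cells, 4000/well, treated 24 h at 37 C with compound; viability measured as CellTiter-Fluor fluorescence after 30 min in the same wells as the luciferase read.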

[3] = qHTS assay to identify small molecule antagonists of the peroxisome proliferator-activated receptor gamma (PPARg) signaling pathway - cell viability counter screen (AID 743194); settings: PPARg-bla HEK293H viability, CellTiter-Glo luminescence, 17 h, co-treated with 50 nM rosiglitazone; series mostly up to 62.6 µM; also: nearly all actives have a fitted effect of over 55% in size; also: potency is read from the fitted curve at half-maximal effect
Method in brief: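 Cytotoxicity counter screen in PPARg-bla HEK293H cells, same wells as reporter assay. Compounds plus 50 nM rosiglitazone (final) for 17 h at 37 C, then viability read by CellTiter-Glo luminescence.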

[4] = qHTS assay for small molecule agonists of the antioxidant response element (ARE) signaling pathway - cell viability counter screen (AID 743203; calls by dose curve; also: nearly all actives have a fitted effect of over 55% in size; also: potency is read from the fitted curve at half-maximal effect); settings: ARE-bla HepG2 viability, CellTiter-Glo luminescence, 16 h; series mostly up to 73.3 µM
Method in brief: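 Viability counter screen: stably transfected ARE-bla HepG2 line, 16 hrs compound exposure at 37C/5% CO2, ATP-based CellTiter-Glo luminescence measured in the reporter wells.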

[5] = qHTS assay for small molecule activators of the heat shock response signaling pathway (AID 743210; active = well fitted activation curve with a large enough effect in the signal ratio in the repeat runs, with a control signal flat, not every such curve was filed as active; the % refers to the signal ratio;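 also: HeLa cells with beta-lactamase reporter driven by heat shock elements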); settings: HeLa HSE-bla reporter, beta-lactamase ratio, 5 h; series mostly up to 62.6 µM
Method in brief: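 Beta-lactamase reporter read-out: FRET substrate fluorescence after 2.5 h at RT, following 5 h compound treatment at 37 C of HeLa cells carrying HSE-driven bla reporter; quantitative HTS format.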

[6] = qHTS assay to identify small molecule agonists of the peroxisome proliferator-activated receptor delta (PPARd) signaling pathway - cell viability counter screen (AID 743211); settings: PPARd-bla HEK293H viability, CellTiter-Glo luminescence, 17 h; series mostly up to 62.6 µM; also: nearly all actives have a fitted effect of over 55% in size; also: potency is read from the fitted curve at half-maximal effect
Method in brief: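 PPARd-bla HEK293H cells (3000/well) were pre-incubated 5 h at 37 C, then exposed to compound for 17 h at 37 C. After 2 h with LiveBLAzer substrate, CellTiter-Glo was added to the same wells; luminescence read after 30 min at room temperature.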

[7] = molecular target: Peroxisome proliferator-activated receptor delta (Homo sapiens) (UniProt Q03181); experiment: qHTS assay to identify small molecule agonists of the peroxisome proliferator-activated receptor delta (PPARd) signaling pathway (AID 743212; calls by dose curve); settings: HEK293H PPARd-UAS-bla, beta-lactamase FRET ratio, 17 h; series mostly up to 62.6 µM
Method in brief: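 Read-out: beta-lactamase FRET fluorescence after 2 h room-temperature incubation with LiveBLAzer B/G substrate. Cells were HEK293H carrying a UAS-bla reporter for PPARd, treated at 37 C with DMSO-dissolved compounds.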

[8] = molecular target: Peroxisome proliferator-activated receptor delta (Homo sapiens) (UniProt Q03181); experiment: qHTS assay to identify small molecule antagonists of the peroxisome proliferator-activated receptor delta (PPARd) signaling pathway (AID 743215; active = well fitted inhibition curve with a large enough effect in the signal ratio in the repeat runs, not every such curve was filed as active; the % refers to the signal ratio;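 also: cells stimulated with agonist L165041 at 300 nM final during compound exposure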); settings: HEK293H PPARd-UAS-bla, beta-lactamase FRET ratio, antagonist, 17 h; series mostly up to 62 µM
Method in brief: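 Plated HEK293H PPARd-bla cells rested 5 h at 37 C and 5% CO2. Compound, then agonist L165041 at 300 nM final, was added; 17 h at 37 C followed. Substrate loading, 2 h room temperature, fluorescence measured.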

[9] = qHTS assay to identify small molecule agonists of the farnesoid-X-receptor (FXR) signaling pathway - cell viability counter screen (AID 743218); settings: FXR-bla HEK293T viability, CellTiter-Glo luminescence, 16 h; series mostly up to 62.6 µM; also: nearly all actives have a fitted effect of over 45% in size; also: potency is read from the fitted curve at half-maximal effect
Method in brief: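 Viability of FXR-bla HEK 293T cells is measured by ATP-based CellTiter-Glo luminescence following 16 h compound treatment at 37 C and a prior 2 h room-temperature beta-lactamase substrate step.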

[10] = molecular target: Bile acid receptor (Homo sapiens) (UniProt Q96RI1); experiment: qHTS assay to identify small molecule agonists of the farnesoid-X-receptor (FXR) signaling pathway (AID 743220; active = well fitted activation curve with a large enough effect in the signal ratio in the repeat runs, not every such curve was filed as active; the % refers to the signal ratio; also: potency is read from the fitted curve at half-maximal effect); settings: HEK293T FXR-UAS-bla, beta-lactamase FRET ratio, 16 h; series mostly up to 62.6 µM
Method in brief: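 FXR-UAS-bla HEK 293T cells carrying a UAS-driven beta-lactamase reporter were plated for 5 h at 37C/5% CO2, then exposed to DMSO-dissolved Tox21 10K compounds for 16 h at 37C. A LiveBLAzer B/G FRET substrate was loaded for 2 h at room temperature before fluorescence reading.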

[11] = qHTS assay to identify small molecule antagonists of the farnesoid-X-receptor (FXR) signaling pathway - cell viability counter screen (AID 743221; active = well fitted cell-killing curve with a large enough effect in the repeat runs, not every such curve was filed as active; also: nearly all actives have a fitted effect of over 50% in size; also: potency is read from the fitted curve at half-maximal effect); settings: FXR-bla HEK293T viability, CellTiter-Glo luminescence, 16 h; series mostly up to 62.6 µM
Method in brief: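 GeneBLAzer FXR-UAS-bla HEK 293T cells, compound plus chenodeoxycholic acid (50 uM final), 16 h at 37 C. CellTiter-Glo added to the same wells after the beta-lactamase read; luminescence read after 30 min at room temperature as viability.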

[12] = molecular target: Peroxisome proliferator-activated receptor gamma (Homo sapiens) (UniProt P37231); experiment: qHTS assay to identify small molecule agonists of the peroxisome proliferator-activated receptor gamma (PPARg) signaling pathway (AID 743094; active = well fitted activation curve with a large enough effect in the signal ratio in the repeat runs, not every such curve was filed as active; the % refers to the signal ratio; also: potency is read from the fitted curve at half-maximal effect); settings: HEK293H PPARg-UAS-bla, beta-lactamase FRET ratio, 17 h; series mostly up to 57 µM
Method in brief: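 Reporter activation was scored by fluorescence of cleaved LiveBLAzer B/G substrate (1 h, room temperature) in PPARg-bla HEK293H cells previously treated 17 h at 37C with DMSO-dissolved compounds.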

[13] = qHTS assay for small molecule activators of the heat shock response signaling pathway - cell viability counter screen (AID 743209); settings: HSE-bla HeLa viability, CellTiter-Glo luminescence, 5 h; series mostly up to 62.6 µM; also: nearly all actives have a fitted effect of over 50% in size; also: potency is read from the fitted curve at half-maximal effect
Method in brief: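 Viability of HSE-bla HeLa cells is measured with CellTiter-Glo in the wells already used for the reporter read. Compound exposure lasts 5 h at 37 C, and luminescence is read after 30 min at room temperature.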

[14] = molecular target: Vitamin D3 receptor (Homo sapiens) (UniProt P11473); experiment: qHTS assay to identify small molecule agonists of the vitamin D receptor (VDR) signaling pathway (AID 743222; calls by dose curve; also: potency is read from the fitted curve at half-maximal effect); settings: HEK293T VDR-UAS-bla, beta-lactamase FRET ratio, 16 h; series mostly up to 63.5 µM
Method in brief: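 Fluorescence from cleaved LiveBLAzer B/G FRET substrate served as readout. VDR-bla cells had been treated 16 h at 37C with test compounds in DMSO, following a 4 h settling period, and substrate was loaded for 2 h at RT.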

[15] = molecular target: Aryl hydrocarbon receptor (Homo sapiens) (UniProt P35869); experiment: qHTS assay to identify small molecule that activate the aryl hydrocarbon receptor (AhR) signaling pathway (AID 743085); settings: HepG2 AhR-luc (HG2L7.5c1), luciferase, 24 h; series mostly up to 70.3 µM;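 also: HG2L7.5c1 human HepG2 liver cells with stably integrated DRE-driven firefly reporter; nearly all actives have a fitted effect of over 15% in size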
Method in brief: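 HepG2 cells stably carrying a 20-DRE firefly luciferase reporter (HG2L7.5c1) treated with compound for 24 hr at 37C. Luciferase read by ONE-Glo luminescence, with CellTiter-Fluor viability read first.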

[16] = molecular target: Peroxisome proliferator-activated receptor gamma (Homo sapiens) (UniProt P37231); experiment: qHTS assay to identify small molecule antagonists of the peroxisome proliferator-activated receptor gamma (PPARg) signaling pathway (AID 743191; calls by dose curve; also: nearly all actives have a fitted effect of over 30% in size); settings: HEK293H PPARg-UAS-bla, beta-lactamase ratio, antagonist, 17 h; series mostly up to 62.6 µM
Method in brief: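 GeneBLAzer PPARg UAS-bla HEK293H cells, 5 h post-plating, exposed to compounds 17 h at 37C. LiveBLAzer B/G FRET substrate added for 1 h at room temperature; beta-lactamase reporter read by fluorescence intensity.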

[17] = qHTS assay for small molecule agonists of the antioxidant response element (ARE) signaling pathway (AID 743202; active = well fitted activation curve with a large enough effect in the signal ratio in the repeat runs, not every such curve was filed as active; the % refers to the signal ratio; also: potency is read from the fitted curve at half-maximal effect); settings: HepG2 ARE-bla reporter, beta-lactamase FRET, 16 h; series mostly up to 73.3 µM
Method in brief: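 HepG2 ARE-bla reporter line, 2,000 cells/well; 5 h preincubation 37 C/5% CO2; compound (DMSO) 16 h 37 C; B/G FRET substrate 2 h RT; fluorescence intensity.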

[18] = qHTS assay to identify small molecule antagonists of the peroxisome proliferator-activated receptor delta (PPARd) signaling pathway - cell viability counter screen (AID 743213); settings: PPARd-bla HEK293H viability, CellTiter-Glo luminescence, 17 h; series mostly up to 62 µM; also: nearly all actives have a fitted effect of over 50% in size; also: potency is read from the fitted curve at half-maximal effect
Method in brief: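 In this counter screen, HEK293H cells carrying a UAS-beta-lactamase reporter are co-treated with test compounds and 300 nM L165041 (final) for 17 h at 37 C; cell viability is quantified by CellTiter-Glo luminescence.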

[19] = molecular target: Vitamin D3 receptor (Homo sapiens) (UniProt P11473); experiment: qHTS assay to identify small molecule antagonists of the vitamin D receptor (VDR) signaling pathway (AID 743223; active = well fitted inhibition curve with a large enough effect in the signal ratio in the repeat runs, not every such curve was filed as active; the % refers to the signal ratio); settings: VDR-UAS-bla HEK293T, beta-lactamase FRET ratio, 16 h; series mostly up to 61 µM
Method in brief: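 VDR-bla cells were treated with compound plus 3 nM final 1alpha,25-dihydroxyvitamin D3 for 16 h at 37C. Beta-lactamase reporter read by B/G FRET substrate fluorescence after 2 h at room temperature. qHTS format.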

Measured: Potency

Chain of Bile acid receptor (Homo sapiens) (Q96RI1 whole entry, looked up): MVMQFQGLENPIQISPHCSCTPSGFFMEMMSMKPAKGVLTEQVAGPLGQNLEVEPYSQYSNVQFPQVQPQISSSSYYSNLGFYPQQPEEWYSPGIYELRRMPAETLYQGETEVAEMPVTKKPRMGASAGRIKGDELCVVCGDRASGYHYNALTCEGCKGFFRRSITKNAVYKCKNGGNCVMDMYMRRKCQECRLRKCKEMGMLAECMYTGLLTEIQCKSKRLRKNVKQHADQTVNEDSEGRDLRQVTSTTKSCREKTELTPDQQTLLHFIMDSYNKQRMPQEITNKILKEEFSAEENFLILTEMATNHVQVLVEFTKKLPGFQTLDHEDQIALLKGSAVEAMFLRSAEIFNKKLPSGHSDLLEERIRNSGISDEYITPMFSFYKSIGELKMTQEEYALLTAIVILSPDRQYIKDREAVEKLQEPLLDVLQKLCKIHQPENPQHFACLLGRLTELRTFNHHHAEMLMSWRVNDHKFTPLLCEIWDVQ
Chain of Peroxisome proliferator-activated receptor gamma (Homo sapiens) (P37231 whole entry, looked up): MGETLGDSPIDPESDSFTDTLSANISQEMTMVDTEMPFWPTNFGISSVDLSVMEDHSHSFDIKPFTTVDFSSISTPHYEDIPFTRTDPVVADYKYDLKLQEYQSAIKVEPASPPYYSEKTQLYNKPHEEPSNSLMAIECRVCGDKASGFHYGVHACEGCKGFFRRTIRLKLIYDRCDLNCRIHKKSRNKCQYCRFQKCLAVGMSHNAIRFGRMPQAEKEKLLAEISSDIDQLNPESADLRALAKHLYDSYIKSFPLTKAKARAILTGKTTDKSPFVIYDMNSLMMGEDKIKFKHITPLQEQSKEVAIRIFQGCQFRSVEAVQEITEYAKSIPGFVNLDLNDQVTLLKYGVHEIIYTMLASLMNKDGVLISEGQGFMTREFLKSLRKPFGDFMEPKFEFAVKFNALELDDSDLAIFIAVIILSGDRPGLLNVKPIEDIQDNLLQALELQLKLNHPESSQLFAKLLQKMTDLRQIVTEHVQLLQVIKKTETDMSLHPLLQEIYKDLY
Chain of Peroxisome proliferator-activated receptor delta (Homo sapiens) (Q03181 whole entry, looked up): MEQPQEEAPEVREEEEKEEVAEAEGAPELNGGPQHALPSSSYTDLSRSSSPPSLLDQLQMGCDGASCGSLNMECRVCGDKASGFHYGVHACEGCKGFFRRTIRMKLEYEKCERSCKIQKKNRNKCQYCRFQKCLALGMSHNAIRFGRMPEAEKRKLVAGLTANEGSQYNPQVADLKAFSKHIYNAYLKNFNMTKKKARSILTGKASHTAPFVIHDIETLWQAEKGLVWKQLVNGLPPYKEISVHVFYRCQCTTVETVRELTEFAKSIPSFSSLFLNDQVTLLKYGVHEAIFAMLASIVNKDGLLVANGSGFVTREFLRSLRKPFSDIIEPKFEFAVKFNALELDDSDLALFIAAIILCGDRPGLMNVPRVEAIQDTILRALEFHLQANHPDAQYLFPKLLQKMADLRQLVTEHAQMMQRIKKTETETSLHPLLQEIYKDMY
Chain of Aryl hydrocarbon receptor (Homo sapiens) (P35869 whole entry, looked up): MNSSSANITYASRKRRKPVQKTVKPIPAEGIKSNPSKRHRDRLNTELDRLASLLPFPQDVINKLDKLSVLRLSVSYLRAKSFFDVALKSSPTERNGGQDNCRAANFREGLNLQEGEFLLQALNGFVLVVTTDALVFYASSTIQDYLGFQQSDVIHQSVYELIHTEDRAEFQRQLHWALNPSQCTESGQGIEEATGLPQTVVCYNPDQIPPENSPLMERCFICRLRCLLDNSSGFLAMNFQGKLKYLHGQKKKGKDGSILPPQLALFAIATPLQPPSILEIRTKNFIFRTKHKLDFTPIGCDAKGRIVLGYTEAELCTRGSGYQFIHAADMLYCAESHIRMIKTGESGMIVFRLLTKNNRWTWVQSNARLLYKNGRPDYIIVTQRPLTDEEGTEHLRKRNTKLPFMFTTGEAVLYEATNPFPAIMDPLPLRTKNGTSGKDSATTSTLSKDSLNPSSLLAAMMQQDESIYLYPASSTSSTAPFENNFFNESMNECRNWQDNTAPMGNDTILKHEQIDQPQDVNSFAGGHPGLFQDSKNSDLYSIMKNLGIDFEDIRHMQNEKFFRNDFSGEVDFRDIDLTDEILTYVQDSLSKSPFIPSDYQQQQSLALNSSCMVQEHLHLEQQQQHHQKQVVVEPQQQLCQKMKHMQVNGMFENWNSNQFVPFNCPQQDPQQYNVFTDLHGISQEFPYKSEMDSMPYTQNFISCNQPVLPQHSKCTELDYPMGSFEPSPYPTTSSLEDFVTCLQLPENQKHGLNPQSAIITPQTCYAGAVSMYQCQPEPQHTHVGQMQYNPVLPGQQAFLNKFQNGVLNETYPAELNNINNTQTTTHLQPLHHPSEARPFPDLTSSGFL
Chain of Vitamin D3 receptor (Homo sapiens) (P11473 whole entry, looked up): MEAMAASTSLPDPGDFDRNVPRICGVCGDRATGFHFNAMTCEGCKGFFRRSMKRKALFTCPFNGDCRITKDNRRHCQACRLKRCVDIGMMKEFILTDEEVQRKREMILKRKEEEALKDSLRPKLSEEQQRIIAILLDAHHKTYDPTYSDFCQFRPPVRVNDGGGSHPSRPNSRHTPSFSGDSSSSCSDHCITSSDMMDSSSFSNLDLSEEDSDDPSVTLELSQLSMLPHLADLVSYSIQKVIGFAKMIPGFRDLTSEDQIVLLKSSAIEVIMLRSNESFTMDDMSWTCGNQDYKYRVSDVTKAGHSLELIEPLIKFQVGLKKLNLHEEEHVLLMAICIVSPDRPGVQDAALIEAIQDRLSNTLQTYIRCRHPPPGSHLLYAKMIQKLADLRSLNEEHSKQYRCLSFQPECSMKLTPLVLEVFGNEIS

C[C@]12CC[C@H]3C(=CCc4cc(O)ccc43)[C@@H]1CCC2=O
not listed: [12] | [13] | [14] | [15] | [16] | [17] | [18] | [19]
inactive: all other assays above

C=CC(=C)CCC=C(C)C
inactive: [1] | [2] | [12] | [3] | [4] | [13] | [9] | [11] | [14]

C/C=C/C(=O)Oc1c(CCCCCC(C)C)cc([N+](=O)[O-])cc1[N+](=O)[O-]
active: [1] 21.7 µM | [3] 6.16 µM | [4] 8.63 µM | [13] 24.5 µM | [11] 43.6 µM

CCN(CC)CCOC(=O)C1(C2CCCCC2)CCCCC1
not listed: [1] | [6] | [8] | [10]
inactive: all other assays above

CC(C)(c1cc(Br)c(OCCO)c(Br)c1)c1cc(Br)c(OCCO)c(Br)c1
inactive: [1] | [2] | [12] | [10]
active: [3] 17 µM | [4] 18.9 µM | [13] 17 µM | [6] 15.1 µM | [9] 19.1 µM

Nc1cc(Cl)c([N+](=O)[O-])cc1O
active: [1] 30.4 µM
not listed: [2] | [10] | [12] | [15] | [16] | [17]
inactive: all other assays above

c1cc(OCC2CO2)cc(OCC2CO2)c1 (centres undefined)
active: [1] 48.2 µM | [17] 30.4 µM
inactive: [3] | [4] | [13] | [7] | [9] | [11] | [14]

N#CSCSc1nc2ccccc2s1
inactive: [2] | [9]
active: [1] 27.3 µM | [3] 7.76 µM | [4] 30.6 µM | [18] 4.9 µM

CCCOc1sc(C(=O)N2CCC(c3cc(CN)ccc3F)CC2)c(C)c1Br
active: [1] 44.5 µM | [2] 56 µM | [3] 17.9 µM | [4] 17.7 µM | [13] 40 µM | [6] 15.9 µM | [18] 17.9 µM | [9] 25.2 µM | [11] 50.4 µM

COc1cccc(CCc2ccccc2OCC(CN(C)C)OC(=O)CCC(=O)O)c1 (centres undefined)
inactive: [1] | [4] | [13] | [5] | [7] | [8] | [9] | [10] | [14] | [19]

CC(C)OC(=O)c1cc(C(=O)OC(C)C)cc([N+](=O)[O-])c1
inactive: [1] | [2] | [4] | [13] | [11]

CCCCCCOc1cc(C)c(O)c(C)c1C
inactive: [2] | [12] | [3] | [6] | [7] | [18] | [8] | [9] | [14] | [19]
active: [1] 49.2 µM

CN1[C@@H]2CC[C@@H]1CC(OC(=O)C(CO)c1ccccc1)C2 (some centres undefined)
inactive: [1] | [2] | [3] | [13] | [6] | [9] | [11]

C=C1C(C)(C)[C@@]2(Cl)C(Cl)[C@]1(Cl)C(Cl)(Cl)C2(Cl)Cl (some centres undefined)
inactive: [15] | [2] | [12] | [18] | [14]
active: [17] 7.56 µM | [6] 38.2 µM | [9] 53.9 µM

CCOC(=O)C1=C(C)NC(C)=C(C(=O)OCC)C1c1ccccc1/C=C/C(=O)OC(C)(C)C
active: [12] 9.52 µM | [9] 23.7 µM | [10] 33.5 µM | [14] 29.8 µM
inactive: [1] | [2] | [3]

O=C1c2c(O)ccc(O)c2C(=O)c2c(NCCNCCO)ccc(NCCNCCO)c21
inactive: [15] | [18] | [10] | [11]
active: [6] 29.8 µM
